Measurements: PubChem BioAssay (EPA / NIEHS)
Results filed as inconclusive are left out. More than one record can exist for a structure, and the calls need not agree. Active and inactive are the calls of the source. How the source made its calls, unless noted: active means hit-call score of the fitted dose curve at least 0.9, where 1 is the maximum; inconclusive means response in the unintended direction; inactive means score below 0.9.

Key:
[1] = molecular target: Agonist Androgen Response Element (ARE), AR (gene 367) (UniProt P10275); test: OT_AR_ARELUC_AG_1440: Odyssey Thera (OT) 24-hour CHO-K1 Luciferase Assay for Agonist Androgen Response Element (ARE) (AID 2283379)
Chain of Agonist Androgen Response Element (ARE), AR (gene 367) (P10275 whole entry, looked up): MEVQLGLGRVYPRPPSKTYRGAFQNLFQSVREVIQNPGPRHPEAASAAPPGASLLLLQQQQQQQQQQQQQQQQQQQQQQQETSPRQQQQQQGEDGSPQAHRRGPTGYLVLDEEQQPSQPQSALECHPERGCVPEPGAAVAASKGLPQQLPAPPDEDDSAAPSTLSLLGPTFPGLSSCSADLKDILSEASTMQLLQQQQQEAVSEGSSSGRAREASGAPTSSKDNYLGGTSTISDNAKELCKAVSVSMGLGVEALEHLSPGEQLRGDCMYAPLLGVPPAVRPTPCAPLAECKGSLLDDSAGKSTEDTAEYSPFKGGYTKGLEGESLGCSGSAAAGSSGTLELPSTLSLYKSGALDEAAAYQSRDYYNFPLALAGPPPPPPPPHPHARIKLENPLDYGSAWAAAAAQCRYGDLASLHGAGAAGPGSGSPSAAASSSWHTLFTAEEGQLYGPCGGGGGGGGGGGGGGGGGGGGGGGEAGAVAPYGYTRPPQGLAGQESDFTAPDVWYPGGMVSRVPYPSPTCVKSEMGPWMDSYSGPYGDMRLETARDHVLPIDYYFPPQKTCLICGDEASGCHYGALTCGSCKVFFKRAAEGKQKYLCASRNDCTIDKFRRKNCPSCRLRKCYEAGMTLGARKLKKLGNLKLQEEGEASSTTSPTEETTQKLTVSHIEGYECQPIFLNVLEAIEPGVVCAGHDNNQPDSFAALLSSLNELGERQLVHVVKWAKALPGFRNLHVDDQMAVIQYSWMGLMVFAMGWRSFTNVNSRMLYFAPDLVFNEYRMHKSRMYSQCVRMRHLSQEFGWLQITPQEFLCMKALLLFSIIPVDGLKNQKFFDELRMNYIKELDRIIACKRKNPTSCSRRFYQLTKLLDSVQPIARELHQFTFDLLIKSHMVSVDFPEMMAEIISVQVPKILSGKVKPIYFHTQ
How it was run: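 Agonist mode, 24 h exposure in CHO-K1 ARE-luciferase cells; values reflect luminescence induction over vehicle.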

[2] = molecular target: Estrogen receptor beta (Homo sapiens) (UniProt Q92731); test: OT_ER_ERbERb_1440: Odyssey Thera (OT) 24-hour HEK293T Protein-Complementation Assay for Estrogen Receptor-beta/-beta Homodimer (AID 2283380);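 further: fluorescence gain from ER beta LBD homodimer complementation read by laser scanning cytometry; scored as signal increase over DMSO baseline for both agonists and antagonists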
Chain of Estrogen receptor beta (Homo sapiens) (Q92731 whole entry, looked up, the tested form may be a part): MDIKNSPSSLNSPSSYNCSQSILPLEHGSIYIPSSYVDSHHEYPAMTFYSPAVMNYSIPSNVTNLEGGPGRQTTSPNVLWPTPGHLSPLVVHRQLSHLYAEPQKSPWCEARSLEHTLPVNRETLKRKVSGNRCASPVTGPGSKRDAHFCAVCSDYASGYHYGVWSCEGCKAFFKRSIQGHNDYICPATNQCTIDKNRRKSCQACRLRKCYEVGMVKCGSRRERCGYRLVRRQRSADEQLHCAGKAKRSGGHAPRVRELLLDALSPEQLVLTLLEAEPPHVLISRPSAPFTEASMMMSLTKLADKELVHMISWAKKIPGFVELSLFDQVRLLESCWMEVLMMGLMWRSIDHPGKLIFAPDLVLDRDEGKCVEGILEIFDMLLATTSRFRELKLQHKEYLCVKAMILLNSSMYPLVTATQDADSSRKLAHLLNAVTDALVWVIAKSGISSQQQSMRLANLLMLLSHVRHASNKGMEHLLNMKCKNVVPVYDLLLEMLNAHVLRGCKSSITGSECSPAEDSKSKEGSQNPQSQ
How it was run: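 Fluorescence increase, nuclear for agonists or whole-cell for antagonists, relative to DMSO vehicle, quantified by laser scanning cytometer after fixation and Draq5 staining. Readout from 24 h treatment of HEK293T cells carrying complementation-paired ER beta LBD (aa 310-547).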

[3] = molecular target: Bile acid receptor (Homo sapiens) (UniProt Q96RI1); test: OT_FXR_FXRSRC1_0480: Odyssey Thera (OT) 8-hour HEK293T Protein-Complementation Assay for Farnesoid X receptor/SRC-1 Co-activator (AID 2283383)
Chain of Bile acid receptor (Homo sapiens) (Q96RI1 whole entry, looked up, the tested form may be a part): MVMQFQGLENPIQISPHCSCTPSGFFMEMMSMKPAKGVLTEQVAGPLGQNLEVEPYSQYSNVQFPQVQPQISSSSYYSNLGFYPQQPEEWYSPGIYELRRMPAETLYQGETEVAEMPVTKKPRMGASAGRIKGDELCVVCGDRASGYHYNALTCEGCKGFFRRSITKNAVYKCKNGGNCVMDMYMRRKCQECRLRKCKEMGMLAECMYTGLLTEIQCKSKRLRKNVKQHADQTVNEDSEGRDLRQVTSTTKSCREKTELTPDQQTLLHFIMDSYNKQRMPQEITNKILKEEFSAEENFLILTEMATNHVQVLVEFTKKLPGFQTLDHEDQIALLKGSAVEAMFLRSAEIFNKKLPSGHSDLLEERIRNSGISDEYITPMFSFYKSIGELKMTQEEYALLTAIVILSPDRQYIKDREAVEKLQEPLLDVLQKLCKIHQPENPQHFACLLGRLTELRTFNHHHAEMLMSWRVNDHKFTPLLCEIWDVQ
How it was run: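 HEK293T protein-fragment complementation assay: FXR and SRC-1 coactivator are fused to reporter fragments, and their interaction restores a fluorescent reporter. Readout was taken 8 h after dosing, with gain of signal fit relative to DMSO.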

[4] = molecular target: Bile acid receptor (Homo sapiens) (UniProt Q96RI1); test: OT_FXR_FXRSRC1_1440: Odyssey Thera (OT) 24-hour HEK293T Protein-Complementation Assay for Farnesoid X receptor/SRC-1 Co-activator (AID 2283384)
How it was run: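 HEK293T cells, 24 h after chemical dosing. FXR–SRC-1 coactivator interaction read as fluorescence from protein-fragment complementation of a split reporter. Gain of signal fitted against DMSO baseline.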

[5] = molecular target: Retinoic acid receptor RXR-alpha (Homo sapiens) (UniProt P19793); test: OT_NURR1_NURR1RXRa_0480: Odyssey Thera (OT) 8-hour HEK293T Protein Complementation Assay for Nurr1/retinoid X receptor (RXR) (AID 2283385)
Chain of Retinoic acid receptor RXR-alpha (Homo sapiens) (P19793 whole entry, looked up, the tested form may be a part): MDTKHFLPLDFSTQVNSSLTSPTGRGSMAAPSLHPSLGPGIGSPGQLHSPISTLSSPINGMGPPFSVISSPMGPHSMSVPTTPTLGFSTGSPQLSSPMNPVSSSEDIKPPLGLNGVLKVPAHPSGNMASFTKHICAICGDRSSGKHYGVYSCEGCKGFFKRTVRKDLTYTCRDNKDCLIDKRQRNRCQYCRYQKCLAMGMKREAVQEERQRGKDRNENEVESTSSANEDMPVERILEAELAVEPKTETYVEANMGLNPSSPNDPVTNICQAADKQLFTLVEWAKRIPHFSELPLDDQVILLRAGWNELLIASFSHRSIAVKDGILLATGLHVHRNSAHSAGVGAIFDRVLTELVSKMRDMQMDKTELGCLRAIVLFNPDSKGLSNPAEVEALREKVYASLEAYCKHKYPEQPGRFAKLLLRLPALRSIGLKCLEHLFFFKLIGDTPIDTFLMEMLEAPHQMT
How it was run: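 HEK293T cells expressing Nurr1 and RXRα fused to reporter fragments (protein-fragment complementation); fluorescence measured 8 h after dosing. Gain of signal fitted relative to DMSO.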

[6] = molecular target: Retinoic acid receptor RXR-alpha (Homo sapiens) (UniProt P19793); test: OT_NURR1_NURR1RXRa_1440: Odyssey Thera (OT) 24-hour HEK293T Protein Complementation Assay for Nurr1/retinoid X receptor (RXR) (AID 2283386)
How it was run: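 HEK293T protein-fragment complementation of Nurr1 and RXRα fused to reporter fragments; compounds 24 h. Fluorescence gain from reconstituted reporter fitted versus DMSO.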

[7] = molecular target: Peroxisome proliferator-activated receptor gamma (Homo sapiens) (UniProt P37231); test: OT_PPARg_PPARgSRC1_0480: Odyssey Thera (OT) 8-hour Protein-Complementation Assay for Peroxisome Proliferator-activated Receptor Gamma / SRC-1 Co-activator (AID 2283387)
Chain of Peroxisome proliferator-activated receptor gamma (Homo sapiens) (P37231 whole entry, looked up, the tested form may be a part): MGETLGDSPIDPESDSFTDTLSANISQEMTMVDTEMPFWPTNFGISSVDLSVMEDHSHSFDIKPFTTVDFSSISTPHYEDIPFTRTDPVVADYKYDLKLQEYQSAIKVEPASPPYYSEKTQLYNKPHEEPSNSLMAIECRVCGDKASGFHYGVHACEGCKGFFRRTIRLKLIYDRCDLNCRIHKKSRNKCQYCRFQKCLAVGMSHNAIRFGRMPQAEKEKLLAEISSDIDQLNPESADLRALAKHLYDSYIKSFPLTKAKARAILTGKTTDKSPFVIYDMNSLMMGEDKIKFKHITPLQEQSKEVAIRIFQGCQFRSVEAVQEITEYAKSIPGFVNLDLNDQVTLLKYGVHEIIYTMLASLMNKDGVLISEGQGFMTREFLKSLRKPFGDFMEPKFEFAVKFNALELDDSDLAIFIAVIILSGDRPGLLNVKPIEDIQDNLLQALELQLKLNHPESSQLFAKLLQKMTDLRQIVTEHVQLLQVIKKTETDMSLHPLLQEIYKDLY
How it was run: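 Split-YFP (IFP1/IFP2) PPARg/SRC-1 reporter, HEK293T, 37 °C, 5% CO2; 8 h compound; formaldehyde fix + Draq5; high-content imaging, N/C ratio, ≥350 cells/image, positive direction vs DMSO.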

[8] = molecular target: Peroxisome proliferator-activated receptor gamma (Homo sapiens) (UniProt P37231); test: OT_PPARg_PPARgSRC1_1440: Odyssey Thera (OT) 24-hour Protein-Complementation Assay for Peroxisome Proliferator-activated Receptor Gamma/ SRC-1 Co-activator (AID 2283388)
How it was run: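 HEK293T cells transiently transfected with PPARg and SRC-1 fused via (Gly4Ser)2 linker to split Venus YFP fragments (IFP1/IFP2) were dosed 24 h; fixed, Draq5-stained, imaged at 488/635 nm; nuclear/cytoplasmic fluorescence ratio scored versus DMSO baseline, gain-of-signal.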

[9] = CEETOX_H295R_OHPREG: CeeTox H295R High-throughput Steroidogenesis Assay for OH-Pregnenolone (OHPREG) (AID 2283434; active means hit-call score of the fitted dose curve at least 0.9, where 1 is the maximum; inactive means score below 0.9); details: actives raise or lower the signal
How it was run: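 Hormone levels in spent medium were measured by tandem mass spectrometry following liquid-liquid extraction. Cells (H295R) had been forskolin-stimulated (10 uM, 48 h) before a 48 h chemical exposure at 0.1% DMSO, with activity fitted in both directions against DMSO.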

[10] = CEETOX_H295R_OHPROG: CeeTox H295R High-throughput Steroidogenesis Assay for OH-Progesterone (OHPROG) (AID 2283435; active means hit-call score of the fitted dose curve at least 0.9, where 1 is the maximum; inactive means score below 0.9;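 on AC50: human adrenal H295R cells primed 48 h with 10 µM forskolin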); details: actives raise or lower the signal
How it was run: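 H295R adrenal cells prestimulated 48 h with 10 uM forskolin, then exposed 48 h to chemical (0.1% DMSO final). 17alpha-hydroxyprogesterone in medium quantified by HPLC-MS/MS; bidirectional fit versus DMSO, with MTT viability measured in the same wells.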

[11] = CEETOX_H295R_ANDR: CeeTox H295R High-throughput Steroidogenesis Assay for Androstenedione (ANDR) (AID 2283436; active means hit-call score of the fitted dose curve at least 0.9, where 1 is the maximum; inactive means score below 0.9); details: actives raise or lower the signal
How it was run: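 Read-out is androstenedione secreted into medium, measured by tandem mass spectrometry after liquid-liquid extraction. Cells were H295R, dosed for 48 h per modified OECD 456; activity fitted in both directions relative to DMSO.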

[12] = CEETOX_H295R_CORTISOL: CeeTox H295R High-throughput Steroidogenesis Assay for Cortisol (AID 2283438; active means hit-call score of the fitted dose curve at least 0.9, where 1 is the maximum; inactive means score below 0.9;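 further: cortisol secreted into medium quantified by LC-MS/MS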); details: actives raise or lower the signal
How it was run: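 Forskolin-primed H295R cells (10 uM, 48 h) treated 48 h with test chemical in 0.1% DMSO. Cortisol in medium quantified by MTBE extraction and HPLC-MS/MS; bidirectional fit vs DMSO, MTT viability in same wells.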

[13] = CEETOX_H295R_DOC: CeeTox H295R High-throughput Steroidogenesis Assay for DOC (AID 2283439; active means hit-call score of the fitted dose curve at least 0.9, where 1 is the maximum; inactive means score below 0.9); details: actives raise or lower the signal
How it was run: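 H295R cells prestimulated 48 h with 10 uM forskolin, then exposed 48 h to test chemical (0.1% DMSO final). Medium 11-deoxycorticosterone measured by HPLC-MS/MS after MTBE extraction; bidirectional fit vs DMSO, viability checked by MTT in same wells.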

[14] = molecular target: rat Serotonin Transporter (SERT), Slc6a4 (gene 25553) (UniProt P31652); test: NVS_TR_rSERT: NovaScreen (NVS) Transporter Assay for rat Serotonin Transporter (SERT) (AID 2283375)
Chain of rat Serotonin Transporter (SERT), Slc6a4 (gene 25553) (P31652 whole entry, looked up): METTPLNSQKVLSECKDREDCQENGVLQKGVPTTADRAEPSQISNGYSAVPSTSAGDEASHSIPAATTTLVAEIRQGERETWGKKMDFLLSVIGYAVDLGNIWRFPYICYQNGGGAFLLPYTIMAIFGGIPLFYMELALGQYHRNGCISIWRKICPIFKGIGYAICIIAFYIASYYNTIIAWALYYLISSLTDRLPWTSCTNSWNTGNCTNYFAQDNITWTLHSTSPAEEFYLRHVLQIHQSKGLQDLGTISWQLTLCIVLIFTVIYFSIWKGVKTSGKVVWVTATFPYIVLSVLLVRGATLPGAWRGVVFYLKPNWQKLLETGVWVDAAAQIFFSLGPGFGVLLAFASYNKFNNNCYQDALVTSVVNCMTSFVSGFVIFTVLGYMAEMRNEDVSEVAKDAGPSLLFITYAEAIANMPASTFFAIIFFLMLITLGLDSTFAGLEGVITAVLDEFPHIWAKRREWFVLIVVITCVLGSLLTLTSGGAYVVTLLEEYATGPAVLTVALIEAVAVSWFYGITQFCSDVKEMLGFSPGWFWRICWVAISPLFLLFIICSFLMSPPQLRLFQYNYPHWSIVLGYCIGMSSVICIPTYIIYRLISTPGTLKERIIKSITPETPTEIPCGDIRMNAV
How it was run: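 Rat forebrain membranes were incubated with test chemical for 1 hour; radioligand binding to SERT was measured by filter-based scintillation counting. Primary screen ran in duplicate at 25 uM, with actives followed up in concentration series; DMSO served as negative control.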

[15] = molecular target: Estrogen receptor (Homo sapiens) (UniProt P03372); test: OT_ERa_GFPERaERE_0480: Odyssey Thera (OT) 8-hour HeLa Transcription Induction Assay for Estrogen Receptor (AID 2283381; active means hit-call score of the fitted dose curve at least 0.9, where 1 is the maximum; inactive means score below 0.9)
Chain of Estrogen receptor (Homo sapiens) (P03372 whole entry, looked up): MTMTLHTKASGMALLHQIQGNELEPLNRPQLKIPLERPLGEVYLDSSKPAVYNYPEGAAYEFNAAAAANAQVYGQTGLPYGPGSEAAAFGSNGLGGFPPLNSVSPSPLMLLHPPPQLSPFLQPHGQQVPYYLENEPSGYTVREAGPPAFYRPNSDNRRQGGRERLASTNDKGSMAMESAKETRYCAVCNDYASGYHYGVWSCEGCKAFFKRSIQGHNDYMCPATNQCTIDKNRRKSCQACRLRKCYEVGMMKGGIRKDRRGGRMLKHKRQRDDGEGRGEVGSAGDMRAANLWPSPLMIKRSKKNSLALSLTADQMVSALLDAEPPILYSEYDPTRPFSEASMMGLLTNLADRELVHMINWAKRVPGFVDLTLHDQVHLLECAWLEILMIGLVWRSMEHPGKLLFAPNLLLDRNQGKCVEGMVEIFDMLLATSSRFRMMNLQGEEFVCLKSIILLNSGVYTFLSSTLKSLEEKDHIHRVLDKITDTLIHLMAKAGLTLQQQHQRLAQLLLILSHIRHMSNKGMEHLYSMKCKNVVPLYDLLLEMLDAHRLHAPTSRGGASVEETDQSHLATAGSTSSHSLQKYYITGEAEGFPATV
How it was run: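 HeLa cells expressing GFP reporter under estrogen response element, imaged 8 h after dosing. GFP induction quantified by high-content fluorescence microscopy image analysis; gain of signal fitted versus DMSO.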

[16] = molecular target: Estrogen receptor (Homo sapiens) (UniProt P03372); test: OT_ERa_GFPERaERE_0120: Odyssey Thera (OT) 2-hour HeLa Transcription Induction Assay for Estrogen Receptor (AID 2283382)
How it was run: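 HeLa cells were dosed for 2 h, then GFP reporter induction was quantified by fluorescence microscopy with high-content image analysis. Gain of signal fitted against DMSO baseline.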

[17] = molecular target: Norway rat Vesicular Monoamine Transporter (VMAT2), neurotransmitter transporter, Slc18a2 (gene 25549) (UniProt Q01827); test: NVS_TR_rVMAT2: NovaScreen (NVS) Transporter Assay for Norway rat Vesicular Monoamine Transporter (VMAT2), neurotransmitter transporter (AID 2283376);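 further: actives lower the bound radioligand signal below the DMSO level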
How it was run: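 Tissue: rat forebrain extract. Format: competitive radioligand binding, cell-free. Timepoint: 1 h. Readout: filter radiodetection/scintillation. Screen: 25 uM in duplicate, then concentration series for actives. Baseline: DMSO.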

[18] = molecular target: human Norepinephrine Transporter (NET), SLC6A2 (gene 6530) (UniProt P23975); test: NVS_TR_hNET: NovaScreen (NVS) Transporter Assay for human Norepinephrine Transporter (NET) (AID 2283377);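 further: cell-free membrane protein extracted from CHO cells expressing human NET; displacement of radioligand from human NET seen as loss of scintillation signal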
Chain of human Norepinephrine Transporter (NET), SLC6A2 (gene 6530) (P23975 whole entry, looked up): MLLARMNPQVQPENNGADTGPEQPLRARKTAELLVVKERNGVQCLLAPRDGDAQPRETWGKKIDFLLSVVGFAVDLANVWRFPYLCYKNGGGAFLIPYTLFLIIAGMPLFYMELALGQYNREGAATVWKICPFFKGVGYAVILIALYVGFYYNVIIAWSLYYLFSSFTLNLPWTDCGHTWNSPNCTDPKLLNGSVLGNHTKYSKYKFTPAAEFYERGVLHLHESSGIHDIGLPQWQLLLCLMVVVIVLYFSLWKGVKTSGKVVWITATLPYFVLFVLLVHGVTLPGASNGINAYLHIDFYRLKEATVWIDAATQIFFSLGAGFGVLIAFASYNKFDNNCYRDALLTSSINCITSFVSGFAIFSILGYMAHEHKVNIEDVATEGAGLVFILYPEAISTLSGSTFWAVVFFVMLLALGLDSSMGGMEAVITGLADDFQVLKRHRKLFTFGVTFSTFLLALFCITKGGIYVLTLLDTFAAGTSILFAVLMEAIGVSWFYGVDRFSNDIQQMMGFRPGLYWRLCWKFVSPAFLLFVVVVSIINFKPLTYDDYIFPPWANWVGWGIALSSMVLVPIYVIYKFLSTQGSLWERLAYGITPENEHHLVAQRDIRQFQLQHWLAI
How it was run: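 Scintillation counts of filter-retained radioligand served as the readout, taken 1 h post-dosing in a cell-free CHO-derived system. Test chemicals ran first at 25 uM in duplicate; confirmed hits were retested across concentrations.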

Structure (SMILES): CCCSP(=O)(OCC)SCCC
- outcome [1]: inactive
- outcome [2]: inactive
- outcome [3]: inactive
- outcome [4]: inactive
- outcome [5]: inactive
- outcome [6]: inactive
- outcome [7]: inactive
- outcome [8]: inactive
- outcome [9]: inactive
- outcome [10]: inactive
- outcome [11]: inactive
- outcome [12]: inactive
- outcome [13]: inactive

Structure (SMILES): CC(C)=CC1C(C(=O)OCN2C(=O)C3=C(CCCC3)C2=O)C1(C)C (stereo not drawn)
- outcome [14]: inactive
- outcome [1]: inactive
- outcome [5]: inactive
- outcome [6]: inactive
- outcome [7]: inactive
- outcome [8]: inactive

Structure (SMILES): CCCCOC(=O)c1ccccc1C(=O)O
- outcome [1]: inactive
- outcome [2]: inactive
- outcome [3]: inactive
- outcome [4]: inactive
- outcome [5]: inactive
- outcome [6]: inactive
- outcome [7]: inactive
- outcome [8]: inactive

Structure (SMILES): COP(=O)(OC)OC(Br)C(Cl)(Cl)Br (stereo not drawn)
- outcome [2]: inactive
- outcome [15]: inactive
- outcome [16]: inactive
- outcome [3]: inactive
- outcome [4]: inactive
- outcome [6]: inactive
- outcome [7]: inactive
- outcome [8]: inactive

Structure (SMILES): Cc1cc(C2CC2)nc(Nc2ccccc2)n1
- outcome [17]: inactive
- AC50 [18]: 3.82 µM (active)
- AC50 [2]: 50 µM (active)
- outcome [15]: inactive
- outcome [16]: inactive
- AC50 [3]: 20.4 µM (active)
- outcome [4]: inactive
- outcome [5]: inactive
- outcome [6]: inactive
- outcome [7]: inactive
- outcome [8]: inactive

Structure (SMILES): CC(=NC#N)N(C)Cc1ccc(Cl)nc1
- outcome [2]: inactive
- outcome [5]: inactive
- outcome [6]: inactive
- outcome [7]: inactive
- outcome [8]: inactive

Structure (SMILES): CN1COCN(Cc2cnc(Cl)s2)C1=N[N+](=O)[O-]
- outcome [4]: inactive
- outcome [5]: inactive
- outcome [6]: inactive
- outcome [7]: inactive
- outcome [8]: inactive

Structure (SMILES): CC(C)[C@H](C(=O)O[C@H](C#N)c1cccc(Oc2ccccc2)c1)c1ccc(Cl)cc1
- outcome [2]: inactive
- outcome [6]: inactive
- outcome [7]: inactive
- outcome [8]: inactive

Structure (SMILES): CN(C)C(=O)Nc1cccc(C(F)(F)F)c1
- outcome [2]: inactive
- outcome [5]: inactive
- outcome [6]: inactive
- outcome [7]: inactive
- outcome [8]: inactive
- outcome [9]: inactive
- AC50 [10]: 52.6 µM (active)

Structure (SMILES): N#CSCSC#N
- outcome [2]: inactive
- AC50 [3]: 11.4 µM (active)
- outcome [7]: inactive
- outcome [8]: inactive

Structure (SMILES): CON=C(C(=O)OC)c1ccccc1CON=C(C)c1cccc(C(F)(F)F)c1
- AC50 [5]: 17.4 µM (active)
- outcome [5]: inactive
- outcome [6]: inactive
- outcome [7]: inactive
- outcome [8]: inactive

Structure (SMILES): CSc1nnc(C(C)(C)C)c(=O)n1N
- outcome [2]: inactive
- outcome [3]: inactive
- outcome [4]: inactive
- outcome [5]: inactive
- outcome [6]: inactive
- outcome [9]: inactive
- outcome [10]: inactive
- outcome [12]: inactive
- outcome [13]: inactive

Structure (SMILES): CCCCN(CC)c1c([N+](=O)[O-])cc(C(F)(F)F)cc1[N+](=O)[O-]
- outcome [2]: inactive
- outcome [5]: inactive
- outcome [6]: inactive
- outcome [7]: inactive
- outcome [8]: inactive
- outcome [9]: inactive
- outcome [10]: inactive
- outcome [12]: inactive
- outcome [13]: inactive

Structure (SMILES): CCOP(=S)(OCC)OC(Cl)C(Cl)(Cl)Cl (stereo not drawn)
- outcome [2]: inactive
- AC50 [5]: 80.9 µM (active)
- outcome [5]: inactive
- outcome [6]: inactive
- outcome [7]: inactive
- outcome [8]: inactive

Structure (SMILES): CCOP(=O)(SC(C)CC)N1CCSC1=O (stereo not drawn)
- outcome [5]: inactive
- outcome [6]: inactive
- outcome [7]: inactive
- outcome [8]: inactive

Structure (SMILES): S=C1NCCN1
- outcome [5]: inactive
- outcome [6]: inactive
- outcome [7]: inactive
- outcome [8]: inactive

Structure (SMILES): CCOP(=S)(OCC)SCCSCC
- outcome [2]: inactive
- outcome [5]: inactive
- outcome [7]: inactive
- outcome [8]: inactive

Structure (SMILES): CC1=NNC(=O)N(/N=C/c2cccnc2)C1
- outcome [2]: inactive
- outcome [6]: inactive
- outcome [7]: inactive
- outcome [8]: inactive

Structure (SMILES): CNC(=O)ON=C(C)SC
- outcome [2]: inactive
- outcome [5]: inactive
- outcome [6]: inactive
- outcome [7]: inactive
- outcome [8]: inactive
- outcome [9]: inactive
- outcome [10]: inactive
- outcome [12]: inactive
- outcome [13]: inactive

Structure (SMILES): CN(C)NC(=O)CCC(=O)O
- AC50 [2]: 16.8 µM (active)
- outcome [5]: inactive
- outcome [6]: inactive
- outcome [7]: inactive
- outcome [8]: inactive
- outcome [9]: inactive
- outcome [10]: inactive

Structure (SMILES): CN(C)[C@@H]1C(=O)C(C(N)=O)=C(O)[C@@]2(O)C(=O)C3=C(O)c4c(O)cccc4[C@@](C)(O)[C@H]3[C@H](O)[C@@H]12
- AC50 [5]: 50 µM (active)
- outcome [5]: inactive
- AC50 [6]: 23.7 µM (active)
- outcome [6]: inactive
- outcome [7]: inactive
- outcome [8]: inactive
